Screens from PubChem.
GRIN3A LBD mod = binders of NR3A ligand-binding domain, primary screen, biophysical, differential scanning fluorimetry, uHTS. Glutamate receptor ionotropic, NMDA 3A (GRIN3A) ligand-binding domain. NR3A LBD differential scanning fluorimetry, Tm shift; 0% = protein alone, 100% = glycine-bound protein. Tm shift relative to glycine control, % at 25 µM. 2.5% of 340,000 active;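 active = melting temperature shift of at least 10% of the positive control shift, at one fixed dose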
CRFR2-BP ag = agonists of CRF-BP/CRF-R2 complex, primary screen, cell-based, HEK293, calcium dye fluorescence, uHTS | 0.46% of 350,000 active | calcium dye fluorescence (FLIPR); percent of saturating CRF peptide response | activation, % at 13.2 µM | CRF-binding protein / CRF receptor 2 complex (human) | AID 588473, 2011;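 active = activation of at least 50%, plus an integration ratio under a set limit after plate pattern correction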;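 note: plate controls were neutral control wells without compound for no effect and CRF at EC100 for full effect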
TMEM16A inh = TMEM16A chloride channel inhibitors, primary screen, cell-based, HTS | HEK293 TMEM16A/YFP iodide influx fluorescence, ionomycin | 1.2% of 310,000 active | normalized B-score (activity score, 25-100; higher = stronger inhibition) at 10 µM | Anoctamin-1 (Mus musculus), Q8BHY3;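 active = ratio plate-corrected score three or more library SD toward inhibition, starting fluorescence score within five deviations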;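 note: score derived from kinetic fluorescence span divided by baseline fluorescence per well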
TMEM16A act = TMEM16A chloride channel activators or potentiators, primary screen, cell-based, HTS | Anoctamin-1 (Mus musculus), Q8BHY3 | HEK293 TMEM16A/YFP-H148Q/I152L, iodide quench fluorescence; stronger effect = lower value | B-score at 10 µM | 0.3% of 340,000 active | AID 623877, 2012;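 active = fluorescence-ratio B-score plate-corrected deviation score at least 3 library SD below zero, with starting fluorescence score within 5 deviations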;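 note: channel opened by trigger with iodide after compound preincubation; score built on the fluorescence ratio of max minus min over baseline; more negative score means more quench and so TMEM16A activation or potentiation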
CRFBP-R2 block = antagonists of CRF-BP/CRF-R2 complex, primary screen, cell-based, HEK293, calcium dye fluorescence, uHTS. inhibition, % at 11.8 µM. 0.59% of 350,000 active. CRF-induced calcium fluorescence;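 active = inhibition of the ligand-induced calcium signal above about 50% at the single tested concentration, limit read from the data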
MPTP inh = mitochondrial permeability transition pore inhibitors, primary screen, biochemical, isolated mouse mitochondria, absorbance; Ca2+ swelling absorbance, 30 min; inhibition, % at 10 µM; 1.4% of 360,000 active; AID 602449, 2012;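 active = inhibition of 50% or more, scaled per plate between neutral and stimulator controls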;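 note: 0% = DMSO wells given calcium and 100% = 1 mM EGTA wells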
The depositor's hits bear a star; i = inactive; nt = no result given. In the library only some 5.1% were active in any assay of this set; here they are far more common.

SMILES	GRIN3A LBD mod	CRFR2-BP ag	TMEM16A inh	TMEM16A act	CRFBP-R2 block	MPTP inh
CCN(CC)Cc1c(C)[nH]c2ccc(NC(C)=O)cc2c1=O	nt	0	nt	nt	67*	0
NCCOc1ccccc1OCCN	1	-3	i	i	12	1
CC(=O)N(C)c1ccc(N=NC2C(=O)N(C(N)=S)N=C2C)cc1 (stereo unspecified)	-3	2	i	i	51*	-1
O=C(N/N=C/c1c[nH]c2ccccc12)c1cc(-c2cccc3ccccc23)n[nH]1	10	0	i	i	-12	0
COc1ccc(S(=O)(=O)Nc2ccccc2C)cc1C(=O)N1CCOCC1	0	0	i	i	11	0
COc1ccc(N2CC(NS(=O)(=O)c3ccc(F)cc3)CC2=O)cc1 (stereo unspecified)	-3	-1	i	i	0	0
O=C(Nc1ccc(Oc2ccccc2)cc1)C1CCCN(c2ncccn2)C1 (stereo unspecified)	-11	58*	i	i	-103	0
CC(C)n1c(O)c(/C=C2\C=Nc3ccccc32)sc1=Nc1ccccc1	25*	-1	i	i	-9	42
Cc1cc(NC(=O)COC(=O)C2CC(=O)N(c3ccc(Cl)cc3)C2)no1 (stereo unspecified)	0	1	i	i	-2	-2
CC1CCCCN1C(=O)CN1C(=O)CSc2ccc(S(=O)(=O)N3CCOCC3)cc21 (stereo unspecified)	0	1	i	i	18	0
COc1ccccc1N=C1SC(C(=O)Nc2cccc(Cl)c2Cl)C(N)=C1C(N)=O (stereo unspecified)	0	2	i	i	-7	2
COc1cccc2c1C(=O)c1c(O)c3c(c(O)c1C2=O)C[C@](O)(C(C)=O)C[C@H]3O[C@@H]1C[C@@H](N)[C@@H](O)[C@@H](C)O1	-4	64*	i	i	-66	3
O=C(Cn1c(O)c(/C=C2\C=Nc3ccccc32)sc1=O)N1CCOCC1	-2	0	i	i	-7	0
COc1ccc(Cl)cc1NC(=O)CN(C)C(=O)c1cc(C)oc1C	1	0	nt	i	5	-2
Cc1ccc([N+](=O)[O-])cc1S(=O)(=O)NCC1COc2ccccc2O1 (stereo unspecified)	-7	0	i	i	-3	0
CCCCCCn1c(=O)n2n(c1=O)[C@@H]1CN(S(=O)(=O)c3ccc(C)cc3)C[C@]1(O)[C@@H](OC(=O)NCc1ccco1)C2	nt	-1	nt	nt	10	0
Fc1cccc(C2NN=C(c3ccccc3)S2)c1 (stereo unspecified)	34*	-2	i	i	-28	-1
COc1ccc(S(=O)(=O)Nc2c(C(=O)O)[nH]c3ccccc23)cc1	-6	1	i	i	28	0
COc1ccc(Nc2nc(Cl)nc(Nc3ccc(OC)cc3)n2)cc1	17*	-1	i	i	2	1
Cc1cc(NCc2ccccn2)ccc1Br	11*	1	i	i	-1	0
COc1ccc(-c2csc(NC(=O)CN3C(=O)C4CCCCC4C3=O)n2)cc1OC (stereo unspecified)	12*	1	i	i	3	2
Cc1ccc(S(=O)(=O)N2CCOCC2)cc1C(=O)NCc1ccccn1	0	0	nt	i	-3	-1
COc1cc(OC)c(NC(=O)C2CC(=O)N(c3ccc4c(c3)OCCO4)C2)cc1Cl (stereo unspecified)	0	-1	i	i	4	-3
Cc1noc(/C=C/N(C)C)c1S(=O)(=O)N1CCC(C(=O)Nc2ccc(Cl)cc2)CC1	1	-1	i	i	90*	0
COc1cc(NC(=O)CSc2cc(C)c3cc(C)cc(C)c3n2)c(C(=O)O)cc1OC	-1	-5	i	i	65*	5
SMILES	GRIN3A LBD mod	CRFR2-BP ag	TMEM16A inh	TMEM16A act	CRFBP-R2 block	MPTP inh
CCCOc1ccc(F)cc1-c1cc(C(=O)Nc2ccc(C)c(NS(C)(=O)=O)c2)[nH]n1	nt	nt	nt	nt	nt	0
Cc1nnc(NC(=O)C2CCCN(c3ncccn3)C2)s1 (stereo unspecified)	-4	0	i	i	56*	-2
COc1ccccc1C(=O)NCCN1CCCC1	nt	1	nt	nt	-2	0
CC(C)(C)C(=O)NC(=S)NCCc1ccccc1	2	0	i	i	51*	2
Cc1ccc(S(=O)(=O)N2[C@@H](Cc3ccccc3)CO[C@H]2CC(=O)c2cccs2)cc1	nt	nt	nt	nt	nt	1
O=C(Cc1ccccc1)NC(CSSCC(NC(=O)Cc1ccccc1)C(=O)O)C(=O)O (stereo unspecified)	36*	0	nt	i	9	-1
CCOc1ccccc1NC(=O)CNC(=O)CNC(=O)Cc1ccccc1	-3	-1	i	i	-13	0
Cc1ccc(NC(=O)COC(=O)Cc2c[nH]c3ccccc23)cc1F	14*	1	nt	i	-2	0
C=CCn1c(SCC(=O)NC2CCCC2)nc2sc(C)cc2c1=O	21*	-4	i	i	2	0
CC(C)C[C@@]12C(=O)N(c3cccc(Br)c3)C(=O)N1[C@H](c1ccc(F)cc1)[C@@H]1C(=O)N(C3CCCCC3)C(=O)[C@@H]12	1	3	i	-7.6*	-15	-1
COc1ccccc1NC(=O)COc1ccc(/C=N/NC(=O)CSCc2cc(C)cc(C)c2)cc1	4	8	i	i	1	5
O=S(=O)(c1ccc(Cl)cc1)N1CCN(S(=O)(=O)N2CCCCCC2)CC1	0	5	i	i	5	-2
CCOC(=O)c1c(NC(=O)/C=C/C(=O)O)sc(C)c1-c1ccc(C(C)(C)C)cc1	-1	-1	25*	i	0	-3
CC1(C)Cc2ccccc2-c2c1c(=O)n(Cc1ccccc1)c1nnnn21	1	-1	i	i	61*	1
